Assay results reported in PubChem BioAssay AID2289 (National Center for Advancing Translational Sciences (NCATS), 2010).
Hit rate of the full screen: of about 340,000 compounds, about 3,300 (0.97%) were called active. Inconclusive results (about 9%) are left out. Calls come from the whole dose curve; as a rule, active = well fitted inhibition curve with a large enough effect; inconclusive = small, poorly fitted or top-dose-only effect, or effect the other way; inactive = flat fitted curve, though single readings scatter. The list shows a part of the results.

test: qHTS Assay for Modulators of miRNAs and/or Inhibitors of miR-21; conditions: HeLa miR-21-FLuc reporter, luciferase luminescence, 48 h; actives lower the signal; note: nearly all actives have a fitted effect of over 55% in size
In short: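 HeLa cells stably expressing CMV-driven firefly luciferase with a downstream miR-21 binding sequence, endogenously expressing miR-21, were treated with titrations (up to about 40uM final) for 48 hours at 37 degree Celsius. Luciferase luminescence was read after lysis.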
Potency is the fitted concentration of half-maximal effect.

Potency, active:
Nc1cc(N)nc(SCCOc2ccccc2F)n1 14.7 µM, COc1ccccc1C1N=C(c2ccccc2C)NO1 (stereo not drawn) 7.36 µM, CCCCNC(=O)c1cccc(NC(=O)c2nsc3ccccc23)c1 2.93 µM, CCC(C)(C)c1ccc2c(c1)C(=O)c1ccccc1C2=O 1.65 µM, Cc1nc(-c2nc(-c3c(C(=O)NN)noc3C)cs2)cs1 4.14 µM, CC(=O)c1ccc2c(c1)Cc1cc(C(C)=O)ccc1-2 1.85 µM, COc1ccc(CN=C(C)c2c(C(F)(F)F)[nH]n(-c3nc4ccccc4s3)c2=O)cc1 7.36 µM, Cc1c(-c2ccc(Br)cc2)nc2ccccn12 1.47 µM, COc1ccc(NC(=O)CSc2nc(SC)ns2)c(OC)c1 2.07 µM, Cc1cc(=O)oc2cc(NC(=O)c3ccccc3OC(F)F)ccc12 8.26 µM, Cc1cc(C(=O)CN2C(=O)NC3(CCCCC3C)C2=O)c(C)n1Cc1cccs1 (stereo not drawn) 5.21 µM, CCCSc1nsc(NC(=O)CC)n1 0.521 µM, CN(C)c1ccc(CNc2nc(-c3ccco3)nn2S(C)(=O)=O)cc1 7.36 µM, CCc1nonc1NC(=O)c1oc2cc(C)c(C)cc2c1C 5.85 µM, C=CCn1c2ccccc2c(=O)c2cc(C#CC3(O)CCCCC3)ccc21 0.414 µM, Cc1nc2ccc(NC(=O)c3ccco3)cc2s1 7.36 µM, Cc1sc(NC(=O)c2ccccc2)c(C#N)c1-c1ccccc1 0.826 µM, Cc1ccc(-c2cn(-c3ccccc3)c(SCC(=O)NC3CCS(=O)(=O)C3)n2)cc1C (stereo not drawn) 7.36 µM, Cc1cc(C(=O)COC(=O)c2cc(Cl)ccc2N)c(C)n1Cc1ccco1 2.93 µM, COc1cccc(NCCC(=O)c2cccc([N+](=O)[O-])c2)c1 13.1 µM, Cc1nc2ccccc2nc(C)c1=NOCc1ccc(Cl)cc1Cl 16.5 µM, CC(C)c1ccc(NC(=O)COc2ccc(F)cc2C(=O)c2cnn(-c3ccccc3)c2)cc1 2.93 µM, CC(C)c1ccc(NC(=O)Cn2ncc3ccccc32)cc1 7.36 µM, Cc1ccc(NC(=O)NCc2c(C)nn(C)c2C)cc1Cl 5.21 µM, Cc1cc(OCc2cn3cccnc3n2)ccc1Cl 7.36 µM, C=CCc1c(C)nc2c(-c3ccccc3)cnn2c1N1CCOCC1 1.65 µM, Nc1nc(Nc2cccc(Cl)c2)nc(NCc2ccco2)c1[N+](=O)[O-] 13.1 µM, O=C(NCCc1c[nH]c2ccccc12)c1cnc2sccn2c1=O 3.29 µM, CC(=O)Nc1ccc(-c2nc3cc(Cl)ccc3o2)cc1 0.369 µM, COc1ccccc1C(=O)N/N=C/c1cnc2ccccc2n1 11.7 µM, CCCc1cc(C(=O)Nc2ccc(CC)cc2)no1 5.21 µM, COc1ccccc1N1CCN(C(=S)NC(=O)/C=C/c2ccccc2)CC1 9.27 µM, COc1ccc(/C=C2/CCc3ccccc3C2=O)cc1OC 18.5 µM, CC(C)(C)c1ccc(/C=N/NC(=O)C2CCCC2)cc1 16.5 µM, COc1cccc(C(=O)Nc2ccc3c(c2)OCO3)c1OC 2.07 µM, Clc1ccc(COc2ccccc2-c2ccnc3ncnn23)cc1 13.1 µM, Cc1nc(Cl)cc(N/N=C/c2ccc(O)cc2)n1 18.5 µM, Cc1ccc(-c2nc3c4ccccc4[nH]c(=O)n3n2)cc1 1.65 µM, CN(Cc1nc(-c2cccc(Cl)c2)no1)C1CCOCC1 7.36 µM, CC(C)c1cc(C(N)=O)c(NC(=O)c2cccc(COc3ccc(Cl)cc3)c2)s1 0.585 µM, CCN(CC)S(=O)(=O)c1nnc(NC(=O)COc2ccc(Cl)cc2)s1 0.521 µM, Cc1nc2ccc(NC(=O)c3ccc(Br)o3)cc2s1 2.93 µM, COc1cc(SC)ccc1C(=O)NCC1CCCCC1 10.4 µM, COc1ccc(Cl)cc1C(=O)Nc1ccc2oc(-c3ccc(C(C)(C)C)cc3)nc2c1 4.65 µM, O=C(Nc1ccccc1O)c1cc2cc(Br)ccc2oc1=O 0.521 µM, C/C(=N\NC(=O)c1sccc1C)c1ccncc1 2.93 µM, Nc1nn2cc(-c3ccccc3)nc2c2ccccc12 0.521 µM, Clc1cc2nc(-c3cccnc3Cl)[nH]c2cc1Cl 1.04 µM, Cc1ccc(-c2nc(C#N)c(NCC3CCCO3)o2)cc1 (stereo not drawn) 13.1 µM, O=C1NC(=S)N/C1=C/c1cccc2ccccc12 14.7 µM, O=C(Nc1ccc(Cl)cc1)OCc1ccccn1 5.85 µM, CC(C)(C)c1ccc(-c2noc(-c3ccno3)n2)cc1 1.17 µM, COc1ccc(C(=O)NC(=S)Nc2ccccc2F)cc1 1.04 µM, Cc1ccc(-c2noc(-c3ccccc3F)n2)cc1 1.47 µM, Cc1cc(C)n(-c2nnc(NC34CC5CC(CC(C5)C3)C4)nn2)n1 5.21 µM, CCOC(=O)c1cccc(COC(=O)c2cccc(-c3nnc(-c4ccccc4)o3)c2)c1 5.85 µM, CCCNC(=O)c1cc(-c2ccco2)on1 3.69 µM, COc1ccc(C2=NN(C(=O)c3ccccc3C(=O)O)C(c3ccccc3O)C2)cc1 (stereo not drawn) 5.85 µM, CCc1ccc2nc3n[nH]c(N)c3cc2c1 2.33 µM, Cc1nn(C)cc1/C=C/C(=O)c1cccs1 13.1 µM, Clc1ccc(N/N=C/c2ccncc2)cc1Cl 8.26 µM, COc1ccc(-c2cc(=Nc3ccc(C(=O)O)cc3)c3cc(C)ccc3o2)cc1 2.07 µM, CC(C)C1COC(c2cccc3ccccc23)=N1 (stereo not drawn) 6.56 µM, CCCCNC(=S)Nc1ccc(-c2nc3ccc(C)cc3s2)cc1 0.826 µM, Cc1ccc(-n2nnc(-c3ccnc4ccccc34)n2)cc1 1.85 µM, COc1ccc(NC(=S)N/C(=N/CS(=O)(=O)c2ccccc2)c2ccccc2)cc1 5.21 µM, CCN(C(=O)c1cc2c(=O)n3ccccc3nc2n1C)C1CCCCC1 11.7 µM, c1ccc(-c2cc(-c3ccccc3)[nH]n2)cc1 1.65 µM
